# Screening results deposited in PubChem BioAssay by National Center for Advancing Translational Sciences (NCATS).
# Luc counter: Kinase-Glo luciferase inhibition (counter-screen); Q27757; Kinase-Glo luciferase, ATP luminescence, 8 min; Potency, µM (doses to about 38.3 µM), hits mostly inhibitors; 0.28% of 200,000 active; AID 1379; further: nearly all actives have a fitted effect of over 60% in size
#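 Light output from Kinase-Glo luciferase with luciferin and 10 uM ATP in 50 mM imidazole pH 7.2, KCl, MgCl2, Tween 20, BSA; compound pin-delivered, 8-min ambient incubation, then luminescence read.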
# FLuc modulator: counter-screen for miR-21 project: firefly luciferase inhibitors or activators | purified FLuc, Km substrates, luminescence inhibition | 6.9% of 360,000 active | Potency, µM (highest dose often 57.5 µM), actives largely listed as inhibitors; further: nearly all actives have a fitted effect of over 55% in size
# Target sequence (P08659 whole entry, looked up): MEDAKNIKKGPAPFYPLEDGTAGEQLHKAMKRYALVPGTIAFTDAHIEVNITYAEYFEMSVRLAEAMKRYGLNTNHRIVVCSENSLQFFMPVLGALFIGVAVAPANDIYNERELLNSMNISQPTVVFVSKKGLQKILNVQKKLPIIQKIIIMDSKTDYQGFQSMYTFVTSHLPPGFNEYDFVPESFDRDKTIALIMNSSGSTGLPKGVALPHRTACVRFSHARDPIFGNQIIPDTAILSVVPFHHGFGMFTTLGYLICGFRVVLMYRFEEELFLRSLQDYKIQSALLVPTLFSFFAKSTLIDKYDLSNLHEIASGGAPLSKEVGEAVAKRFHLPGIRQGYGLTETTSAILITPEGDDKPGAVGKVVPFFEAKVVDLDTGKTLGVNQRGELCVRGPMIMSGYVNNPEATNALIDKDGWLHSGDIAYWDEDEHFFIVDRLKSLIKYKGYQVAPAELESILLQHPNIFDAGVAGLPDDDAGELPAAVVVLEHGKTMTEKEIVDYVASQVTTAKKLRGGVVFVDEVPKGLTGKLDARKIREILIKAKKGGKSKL
#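 Purified P. pyralis luciferase, 10 nM final, with Km-level 10 uM D-luciferin and 10 uM ATP in 50 mM Tris acetate pH 7.5, 10 mM Mg acetate, 0.01% Tween-20, 0.05% BSA; 6-point qHTS titration about 60 µM downward; luminescence read.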
# SMN2 splice enh: enhancers of SMN2 splice variant expression; AID 1458; Potency, µM (highest dose often 46.1 µM), actives largely listed as activators; 2.8% of 210,000 active; HEK293 SMN2-luciferase splicing reporter, luminescence, 30-36 h; further: nearly all actives have a fitted effect of over 55% in size
#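 HEK293 cells carry an SMN2 minigene-luciferase reporter in which exon 7 inclusion puts luciferase in frame. Cells were seeded at 2000 cells/well, attached for 10-12 hours, then exposed to compounds for 30-36 hours at 37C before ONE-Glo luminescence.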
# Rab9 prom act: activators of Rab9 promoter. Huh7 Rab9 promoter-luciferase reporter, luminescence, 24 h. Potency, µM (titrated, usually from 9.22 µM), most hits filed as activators. 2.8% of 320,000 active. AID 485297; further: nearly all actives have a fitted effect of over 60% in size
#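 Steps: seed 1500 Huh7 Rab9-luc cells per well, rest 2 h at 37 °C; add compound in DMSO; incubate 24 h; add luciferase reagent, 10 min ambient; read luminescence.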
# ELG1 genotox: induces genotoxicity in HEK293T cells with luciferase-tagged ELG1; HEK293T ELG1-luciferase reporter, luminescence, 16 h; Potency, µM (doses to about 46 µM), most hits filed as activators; 1.3% of 330,000 active; further: nearly all actives have a fitted effect of over 60% in size
#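 Step 1: seed 2,000 HEK293T ELG1-luciferase cells per well. Step 2: add compound or DMSO, incubate 16 hr at 37 °C. Step 3: ONE-Glo, 30 min at room temperature, read luminescence.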
# NPC1 prom act: activators of NPC1 promoter | Huh7 NPC1 promoter luciferase reporter, 24 h | Potency, µM (top dose mostly 9.22 µM), most hits filed as activators | 2.4% of 320,000 active | AID 485313; further: nearly all actives have a fitted effect of over 60% in size
#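 Stably transfected Huh7 (NPC1 promoter→luciferase), 1500 cells/well in Opti-MEM + 10% FBS, 2 h settle, then compound 24 h at 37 °C. Luminescence after 10 min with Amplite reagent.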
# Numbers stand for hits; i = inactive; ? = inconclusive; nt = not tested or not shown; [ ] = remark or other dose. Compounds with a hit are over-represented: about 7.5% of the library has one in this group of screens. The call rests on the fitted dose curve; in most records, active means well fitted curve in the direction sought with a large enough effect; inconclusive means small, poorly fitted or top-dose-only effect, or another doubt; inactive means no such curve, though single readings can be large; an effect the other way counts as inactive or inconclusive.
SMILES,Luc counter,FLuc modulator,SMN2 splice enh,Rab9 prom act,ELG1 genotox,NPC1 prom act
c1ccc2c(-n3cccn3)cccc2c1,i,15µM,i,i,?,?
CCOc1ccccc1N(C)S(=O)(=O)c1ccc2c(c1)CC(C)N2C(=O)C1CC1 (stereo not drawn),nt,i,nt,i,i[9.26 µM],i
O=[N+]([O-])c1ccc(-c2nc(-c3ccncc3)no2)cc1,nt,?,nt,?,i,?
COc1ccc(-n2nc(C(=O)NCC(=O)N3CCC(C)CC3)c3ccccc3c2=O)c(OC)c1,nt,1.51µM,nt,?,?,?
N/C(=N\OC(=O)Cc1ccccc1[N+](=O)[O-])c1ccccn1,i,?,i,i[1.84 µM],?,i
Cc1ccc(C(=O)/C=C/c2ccccc2[N+](=O)[O-])cc1,i,8.5µM,i,?,?,i
Clc1cccc(/C=N/N2CCN(Cc3ccccc3)CC2)c1,nt,17µM,nt,?,?,?
CC(=O)c1c(C)n(-c2ccccc2Br)c2ccc(O)cc12,nt,i,nt,i,i,i
Cc1c(F)cccc1NC(=O)c1ccc2c(c1)CCN2S(C)(=O)=O,nt,i,nt,i,i,i
Cc1ccc2c(c1)cc1c(=O)[nH]ncn12,i,21.3µM,i,?,?,?
O=C(CN1CCCCCC1)Nc1ccccc1C(=O)Nc1ccccc1,nt,i,nt,i,i,i
O=C(OCC(=O)N1CCC(Cc2ccccc2)CC1)c1ccc[nH]c1=O,i,i,i,i,i,i
CC(=O)Nc1cccc(-c2nnc(SCC(=O)c3cc([N+](=O)[O-])ccc3Cl)o2)c1,nt,?,i,nt,nt,nt
CCOc1ccccc1NC(=O)Nc1ccc2c(c1)CCC2,nt,6.7µM,nt,?,?,?
CSCC(=O)Nc1nc(-c2ccc3c(c2)OCCO3)cs1,i,11µM,11µM,2.8µM,i,3.2µM
O=C(Cn1nnc(-c2ccc(OCc3ccccc3F)cc2)n1)N1CCOCC1,i,2.7µM,i,?,?,?
O=C(COC(=O)C1(c2ccccc2F)CCCC1)NCc1cccs1,i,i,i,i,i,i
O=C(Nc1cccc(Oc2ccc(C(=O)O)c(C(=O)O)c2)c1)c1ccc(-c2ccccc2)cc1,nt,1.7µM,nt,i,i,i
CCCCCNC(=O)c1c[nH]c2ccc(S(=O)(=O)N3CCC(C)CC3)cc2c1=O,nt,i,nt,nt,nt,nt
CCOC(=O)CSc1nc(N)nc(C)c1Cl,i,24µM,nt,i,i,i
COc1ccc(Cc2nc3c4cnn(-c5ccccc5Br)c4ncn3n2)cc1,nt,i,i,nt,nt,nt
COc1ccccc1NC(=O)COC(=O)C1CC2C=CC1C2 (stereo not drawn),i,24µM,i,i,i,i
COc1ccc(Cl)cc1/C=C/c1ccc2cccc(O)c2n1,nt,17µM,nt,3.5µM,?,4µM
O=C(NCCN1CCCCC1)c1ccc(Cn2c(SCc3cccc(F)c3)nc3cccnc32)cc1,nt,i,i,nt,nt,nt
O=S(=O)(c1ccc(OCc2nc3ccccc3s2)c(Cl)c1)N1CCOCC1,i,i,i,?,9.2µM,?
SMILES,Luc counter,FLuc modulator,SMN2 splice enh,Rab9 prom act,ELG1 genotox,NPC1 prom act
CC(=O)Nc1ccc(SCC(=O)c2cc(C)n(-c3ccccc3F)c2C)cc1,i,6.01µM,i,i,?,?
CC(=O)c1cc(F)c(N2CCN(C(=O)c3ccco3)CC2)cc1C,i,i,i,i,i,i
Cc1ccsc1/C=N/NC(=O)c1ccccn1,?,8.5µM,11µM,2.5µM,?,2µM
Cc1ccc(NC(=O)Nc2ccc3c(c2)CCC3)c(C)c1,nt,i,nt,i,i,i
COc1ccc(NC(=O)Nc2ccccc2SC)c(OC)c1,i,i,i,i,i,i
CCOC(=O)c1sc(N/N=C/c2cccc(C)c2)nc1C,i,8.49µM,i,?,i,?
CC1CCCC(NC(=O)C2COc3ccccc3O2)C1C (stereo not drawn),nt,i,nt,i,i,i
ClCc1csc(N/N=C/c2cccs2)n1,nt,15µM,nt,i,i,i
Cc1c(C(=O)Nc2ccc(F)cc2)sc2ncn(CC(=O)N3CCCCC3)c(=O)c12,nt,i,nt,i,i,i
CC1(C)CCCN(Cc2c(O)ccc3c(=O)c(-c4nc5ccccc5s4)c(N)oc23)C1,nt,6µM,nt,?,?,i
Clc1ccc2nc(CSc3nc4ccccc4o3)cn2c1,i,1.9µM,17.8µM,1µM,2.59µM,0.891µM
CN1/C(=C\C=C2/C(=O)Oc3ccccc3C2=O)C(C)(C)c2ccccc21,i,?,?,2.8µM,?,?
Cc1cc(C(=O)CN2C(=O)NC3(CCCCC3C)C2=O)c(C)n1Cc1cccs1 (stereo not drawn),i,6.75µM,15.8µM,2.82µM,?,3.98µM
O=C(O)c1cc(O)ccc1N=Nc1ccccc1,nt,i,nt,i,i,i
O=C(/C=C/c1ccco1)Nc1ccccn1,?,6.7µM,8.9µM,?,8.2µM,?
Cc1ccc(C(=O)Nc2ccc(S(=O)(=O)NC3=NCCCCC3)cc2)c(C)c1,nt,12µM,nt,i,i,i
CC1Sc2ccc(C(=O)OCc3ccccc3Cl)cc2NC1=O (stereo not drawn),nt,2.1µM,nt,1µM,?,2.2µM
O=C(/C=C/c1ccco1)NC(=S)Nc1ccccc1N1CCCC1,i,i,i,i,i,i
Cc1ccc(C(=O)c2cncc(Br)c2)cc1,i,i[2.3 µM],i,?,i,i
CC(C)Oc1ccc(OCCn2c(=S)[nH]c3c(N)ncnc32)cc1,i,26.9µM,i,i,?,i
Cc1ccc(C(=O)Nc2ccc3ccccc3c2)cc1,nt,0.076µM,nt,0.22µM,0.29µM,0.1µM
Cc1ccc2c(=O)c(C(=O)NCc3cccs3)c[nH]c2c1,i,17µM,i,?,i,i
CC(=O)N1CCC(C(=O)N2CCN(S(=O)(=O)c3cccs3)CC2)CC1,nt,i,nt,i,i,i
O=C(N/N=C/c1cccc2ccccc12)c1cccs1,nt,2.1µM,nt,3.5µM,?,5.6µM
O=C1C2C3C=CC(CC3)C2C(=O)N1/N=C/c1ccc(O)cc1 (stereo not drawn),i,15µM,i,i,?,?
SMILES,Luc counter,FLuc modulator,SMN2 splice enh,Rab9 prom act,ELG1 genotox,NPC1 prom act
Cc1noc(C)c1C(=O)Nc1nnc(-c2ccccc2)s1,i,15.1µM,i,i,i,i
O=C(Nc1cc(-c2ccccc2)[nH]n1)c1ccc(Cl)cc1,nt,11µM,nt,3.2µM,?,2µM
COC(=O)C(Cc1ccccc1)NC(=O)CNC(=O)c1ccccc1OC (stereo not drawn),nt,i,nt,i,i,i
COc1ccccc1OCC(=O)NCC(c1ccc(Cl)cc1)N1CCCCC1 (stereo not drawn),nt,i,nt,nt,nt,nt
O=C(Nc1cc2c(cc1C(=O)O)OCCCO2)c1ccc(C(F)(F)F)cc1,nt,13.5µM,nt,2.82µM,18.3µM,3.98µM
CCC1CCCCN1S(=O)(=O)c1cc2c3c(c1)CC(=O)N3CCC2 (stereo not drawn),nt,i,nt,nt,nt,nt
Cc1ccc(-c2nn3c(-c4ccc(C)cc4)nnc3c3ccccc23)cc1,nt,i,i,nt,nt,nt
CCCCNC(=O)Nc1ccccc1CC,nt,i,nt,i,i,i
